Bioassay records: PubChem, several laboratories
A selection: hits, their analogues and other compounds. The true share with any hit is near 3.8%.
MT1-MMP txn act: MT1-MMP promoter reporter activation – cell-based, luciferase luminescence, primary screen | activation factor at 10 µM | HT1080 MT1-MMP promoter luciferase reporter, overnight; stronger effect = higher value | hit rate 0.16% among 86,000;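 active = activation factor of at least 2 for MT1-MMP transcription at 10 µM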
DAT uptake mod: changed hDAT dopamine uptake under cocaine IC80, either direction, primary screen, cocaine antagonist project, cell-based, LLC-PK1 hDAT, [14C]-dopamine uptake, MLSMR | Sodium-dependent dopamine transporter (Homo sapiens), Q01959 | LLC-PK1 hDAT cells, [14C]-dopamine uptake with cocaine IC80; actives deviate in either direction | B-score at 10 µM | hit rate 1.3% among 110,000 | AID 449768, 2010;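 active = Z score or B-score, a plate-position-corrected score, falls beyond the plate's 99.7% confidence bounds, in either direction; inactive = both scores lie inside the 99.7% bounds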
ERa coact pot: enhancers of ERα–SRC-1 coactivator binding, primary screen, biochemical, TR-FRET, ERα LBD, low estradiol | TR-FRET ERalpha-LBD/SRC-Cy5 coactivator binding, 2 h; 100 = basal binding, no effect | coactivator binding (% of control), % at 25.6 µM | hit rate 1.3% among 86,000; in the data active = activity above about 200%;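 also: binding measured in presence of low estradiol as agonist stimulus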
ERa SRC1 inh: ERα–SRC-1 coactivator interaction inhibitors, primary screen, biochemical, TR-FRET, ERα LBD, estradiol-bound | Estrogen receptor (Homo sapiens), P03372 | TR-FRET ER-alpha LBD / SRC-1 peptide | inhibition, % at 25.6 µM | hit rate 1.7% among 86,000 | AID 629, 2007; in the data active = inhibition above about 50%
ERb SRC1 inh: inhibitors of ERβ-SRC1 coactivator interaction, primary screen, biochemical, TR-FRET, ERβ LBD, SRC-1 peptide. Estrogen receptor beta (Homo sapiens), Q92731. TR-FRET ER-beta LBD / SRC1-Cy5 peptide binding; receptor agonist-loaded with 1 µM estradiol. inhibition, % at 25.6 µM. hit rate 1.3% among 86,000. AID 633, 2007;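 active = compounds whose percent inhibition of the receptor-coactivator binding signal exceeds about 50% in the single-dose screen, limit read from the data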
Target sequence (Q92731 whole entry, looked up, the tested form may be a part): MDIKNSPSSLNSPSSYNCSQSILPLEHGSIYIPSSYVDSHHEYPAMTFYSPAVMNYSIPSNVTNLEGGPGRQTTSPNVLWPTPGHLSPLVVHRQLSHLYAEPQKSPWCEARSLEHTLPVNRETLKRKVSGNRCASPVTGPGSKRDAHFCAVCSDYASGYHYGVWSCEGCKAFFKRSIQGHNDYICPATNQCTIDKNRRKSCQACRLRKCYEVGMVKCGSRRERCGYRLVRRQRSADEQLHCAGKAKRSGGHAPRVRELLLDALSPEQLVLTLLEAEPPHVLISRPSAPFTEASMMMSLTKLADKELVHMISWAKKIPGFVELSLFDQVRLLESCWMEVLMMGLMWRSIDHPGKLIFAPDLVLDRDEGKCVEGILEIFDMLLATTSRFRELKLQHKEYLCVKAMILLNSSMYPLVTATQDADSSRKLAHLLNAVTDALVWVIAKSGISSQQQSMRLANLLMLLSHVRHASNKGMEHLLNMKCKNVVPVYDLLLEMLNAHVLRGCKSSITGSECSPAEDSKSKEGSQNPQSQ
Hits are given with their value; [ ] = another dose, or the depositor's remark.

CC(C)C(O)P(=O)(OCc1ccccc1)c1ccc(N(C)C)cc1 (stereo not drawn) was read as MT1-MMP txn act inactive, DAT uptake mod inactive, ERa coact pot inactive, ERa SRC1 inh 51.6[fluorescence artefact?] and ERb SRC1 inh inactive.
Screening COC(=O)C1=C[C@@H](C(=O)OC)[C@@H]2C3=C(C(=O)C2(C)C)[C@H](c2ccccc2)[C@@H]2C(=O)N(C)C(=O)[C@@H]2[C@@H]3C1 returned DAT uptake mod inactive.
`O=C(Nc1nc(-c2ccc(S(=O)(=O)N3CCCC3)cc2)cs1)c1cccs1` gave MT1-MMP txn act inactive, DAT uptake mod inactive, ERa coact pot 324.1[fluorescence artefact?], ERa SRC1 inh inactive and ERb SRC1 inh inactive.
`COC(=O)[C@@]1(Cc2ccccc2)[C@H]2c3cc(C(=O)N4CCCC4)n(Cc4cc(F)cc5c4OCOC5)c3C[C@H]2CN1C(=O)c1ccccc1` gave MT1-MMP txn act inactive.
`Oc1cccc(-c2nc3ccc4ccccc4c3c3c2CCC3)c1` gave DAT uptake mod inactive.
`CCOC(=O)c1c(CN(CC)CC)oc2cc(Br)c(O)cc12` gave MT1-MMP txn act inactive, DAT uptake mod 4.1, ERa coact pot inactive, ERa SRC1 inh inactive and ERb SRC1 inh inactive.
For Nn1c(SCC(=O)NC(=O)NCc2ccccc2)nnc1C1CC1 the results were MT1-MMP txn act inactive, DAT uptake mod inactive, ERa coact pot inactive, ERa SRC1 inh inactive and ERb SRC1 inh 81[fluorescence artefact?].
`CCCCn1c(SCC(N)=O)nc2c(sc3ccccc32)c1=O` gave MT1-MMP txn act inactive, DAT uptake mod inactive, ERa coact pot 263.4, ERa SRC1 inh 53.0[fluorescence artefact?] and ERb SRC1 inh inactive.
NC(=O)CSc1nnc(C2CC2)n1-c1ccccc1 was read as MT1-MMP txn act inactive, DAT uptake mod -9.3, ERa coact pot inactive, ERa SRC1 inh inactive and ERb SRC1 inh inactive.
For CN1C(=O)C(C(=O)NC(C)(C)C)C2c3ccccc3OC13CCCCC23 (stereo not drawn) the results were MT1-MMP txn act inactive, DAT uptake mod inactive, ERa coact pot inactive, ERa SRC1 inh inactive and ERb SRC1 inh inactive.
`N#CC(C#N)C(c1ccsc1)c1c(-c2ccccc2)[nH][nH]c1=O` (stereo not drawn) gave MT1-MMP txn act inactive, DAT uptake mod inactive, ERa coact pot inactive, ERa SRC1 inh inactive and ERb SRC1 inh inactive.
For Cc1cc(=O)[nH]c(SCC(=O)c2ccc(C(C)C)cc2)n1 the results were MT1-MMP txn act inactive and DAT uptake mod inactive.
Screening CCC(NC(=O)Nc1nnc(C(F)(F)F)s1)(C(F)(F)F)C(F)(F)F returned MT1-MMP txn act inactive, DAT uptake mod -3.34, ERa coact pot inactive, ERa SRC1 inh inactive and ERb SRC1 inh inactive.
`O=C1NN(c2ccc(Cl)c(Cl)c2)C(=O)/C1=C/c1cccc(OC(=O)c2cccs2)c1` gave MT1-MMP txn act inactive, DAT uptake mod inactive, ERa coact pot inactive, ERa SRC1 inh 51 and ERb SRC1 inh inactive.
For CC[C@@H](C)C(N)c1cn([C@@H](CCC(=O)O)C(=O)N2CCNCC2)nn1 (stereo partly drawn) the results were DAT uptake mod inactive.
O=C(Nc1nc(-c2cccs2)cs1)c1cccc(S(=O)(=O)N2CCCCC2)c1 was read as MT1-MMP txn act inactive, DAT uptake mod inactive, ERa coact pot 233.4, ERa SRC1 inh inactive and ERb SRC1 inh inactive.
`CNc1nnc(-c2cc3cc(Cl)ccc3oc2=O)s1` gave MT1-MMP txn act inactive, DAT uptake mod inactive, ERa coact pot inactive, ERa SRC1 inh 66.1 and ERb SRC1 inh inactive.
For CC(=O)c1ccc(-c2cc([C@H]3[C@H]4C=CC[C@@H](C)[C@@H]4C(=O)N3Cc3ccccc3)ccc2F)cc1 the results were DAT uptake mod inactive.
O=C(O)c1cccc(S(=O)(=O)NCC2CCCO2)c1 (stereo not drawn) was read as MT1-MMP txn act inactive, DAT uptake mod inactive, ERa coact pot inactive, ERa SRC1 inh inactive and ERb SRC1 inh inactive.
For c1cncc(-c2nnc(-c3cccnc3)nn2)c1 the results were MT1-MMP txn act inactive, ERa coact pot inactive, ERa SRC1 inh inactive and ERb SRC1 inh inactive.
`O=C(NCc1nc2ccccc2[nH]1)C1=C[C@@H](c2ccccc2)C[C@@H](OCCCCO)O1` gave DAT uptake mod 3.2.
`Cc1ccc(-n2nc3ccc(NC(=O)c4ccco4)cc3n2)cc1` gave MT1-MMP txn act inactive, DAT uptake mod inactive, ERa coact pot inactive, ERa SRC1 inh 71[fluorescence artefact?] and ERb SRC1 inh inactive.
